Results on 58 compounds are retold here after ChEMBL document CHEMBL3988442, “University of Dundee, Small-Polar-MMV Screening Library” (2021).

SMILES strings stand for the structures. In all, about 48,000 compounds went through this assay and about 13,000 (27%) showed an effect of 50% or more. The list shows a part of the results.

The experiment deals with Wolbachia pipientis. Nature of the experiment: Anti-Wolbachia Cell-Based Screen. The settings on record: 5 µM. The format is functional. Also on record: scale not given: in the data most compounds retested in dose-response had high values.
Take `O=C(O)C(F)(F)F.O=C(O)C(F)(F)F.O=C(O)C(F)(F)F.c1ccc(CN2CC[C@H]3[C@H]2CCN3c2ncccn2)nc1`: the “Percent Effect” value was -2.728%.
In the case of `c1ccc(CN2C[C@@H]3OCCN(c4cccnc4)[C@@H]3C2)nc1` it was -16.65%; in that of `CC1CCN(C[C@H]2CN3CC[C@H]2C[C@@H]3CNC(=O)c2ccco2)CC1`, -5.154%.
`CC(C)NC(=O)N1CCOC2(CCNCC2)C1`: the “Percent Effect” value is -2.285%.
Regarding `CNC(=O)[C@@H]1C[C@H]2CN(C(=O)c3ccccn3)C[C@H]2N1C(C)C`, the “Percent Effect” value is -10.28%.
In the case of `CN1CCc2nc3c(c(N)c2C1)CCCN3C` it was 105.5%; in that of `O=C(O)C(F)(F)F.O=C(O)C(F)(F)F.O=C(c1cccnc1)N1CCN2C[C@H](Oc3cncnc3)C[C@H]2C1`, -8.279%.
Next, `Cc1ccccc1-n1nc(C)c(CN(C)C(C)Cc2ccccn2)c1C.O=C(O)CC(O)(CC(=O)O)C(=O)O` (stereo not drawn): 108.5%; `O=C(C1CC1)N1CCc2c(ncnc2N2CCN3CCCC3C2)C1` (stereo not drawn): 16.5%; `CN(C)[C@@H]1CN(C(=O)Cc2ccsc2)[C@@H]2CCCO[C@H]12.O=C(O)C(F)(F)F`: 105.5%.
In the case of `Cc1cnn(CC(C)NCC(=O)NC2CCOCC2)c1` (stereo not drawn), the “Percent Effect” value worked out at 1.556%.
In the case of `CC(C)N1CCCC(Cc2nccnc2Cl)CC1` (stereo not drawn) it was 83.32%; in that of `CN(C)C[C@@H]1C[C@@H]2CN(c3ncc(F)cn3)CC[C@@H]2N1C.O=C(O)C(F)(F)F.O=C(O)C(F)(F)F.O=C(O)C(F)(F)F`, -18.44%; in that of `CN(C)[C@@H]1CN(C(=O)Cc2cccs2)[C@@H]2CCCO[C@H]12.O=C(O)C(F)(F)F`, 115.4%.
Next, `OC[C@@H]1[C@H]2CN(c3ccccn3)CCN2C[C@H]1c1ccccc1`: 110.4%; `Cc1ccc(N2C[C@@H]3OCCN(Cc4c(C)noc4C)[C@@H]3C2)nn1`: 99.73%.
For the compound `CCn1ccnc1CN1CCN(C(C)C)CC1C` (stereo not drawn), the “Percent Effect” value is recorded as -27.31%.
In the case of `CCN1CCN(C(=O)COc2ccc(CN(C)S(C)(=O)=O)cc2)CC1` it was -1.123%; in that of `CCS(=O)(=O)N1CCc2c(CN3CCOCC3)cncc2C1.Cl.Cl`, 105.6%; in that of `Cc1csc(CN2C[C@@H]3CN(C)CCO[C@@H]3C2)n1`, 8.009%.
For `COc1c(Br)cc(Br)cc1CNC(C)Cn1cccn1` (stereo not drawn), the “Percent Effect” value was determined as 3.191%.
As to `CC(C)N1C(=O)C2(CCN(C)CC2)c2cc(F)ccc21.Cl`, the “Percent Effect” value is -32.23%.
Next, `COc1ccc(C(=O)N2CCOC3(CNCCOC3)C2)c(OC)n1` (stereo not drawn): -6.762%; `Fc1cccc(O[C@@H]2C[C@H]3CN(Cc4ccncc4)CCN3C2)c1.O=C(O)C(F)(F)F.O=C(O)C(F)(F)F.O=C(O)C(F)(F)F`: -7.787%; `O=C(O)C(F)(F)F.O=C(O)C(F)(F)F.c1ccc(CO[C@H]2CO[C@@]3(CCN(Cc4ccoc4)C3)C2)nc1`: -0.8411%.
Next, `COc1nc(N2CCNCC2)ncc1Br`: -8.9%; `CC(C)=CCN1C[C@H]2CC[C@@H]1CN(C(=O)Cc1c(C)nc(C)[nH]c1=O)C2`: -7.395%; `CN(C)CCN1CCN(Cc2nccs2)Cc2cccnc21.O=C(O)C(F)(F)F.O=C(O)C(F)(F)F.O=C(O)C(F)(F)F`: 88.3%.
As to `Cc1nc(CN2C[C@@H]3CN(C(=O)c4ccncc4)C[C@@H]3C2)cs1`, the “Percent Effect” value turned out to be 103.2%.
In the case of `CNC(=O)CN1CCO[C@H]2CN(CC3CC3)C[C@H]21.O=C(O)C(F)(F)F.O=C(O)C(F)(F)F` it was 7.624%.
Next, `CN(C)C(=O)N1CCC2(C1)CN(c1cccnc1)C(=O)CN2C` (stereo not drawn): 109.4%; `O=C(NCC1CC1)C1CCC2(CCNCC2)C1` (stereo not drawn): -14.8%; `O=C(O)C(F)(F)F.O=C(O)C(F)(F)F.c1cncc(OC[C@@]23CCC[C@@H]2CN(C2CCOCC2)C3)c1`: 96.07%.
In the case of `O=C(O)C(F)(F)F.O=C(O)C(F)(F)F.O=C1N(c2cccnc2)CCC12CCCN(Cc1ccoc1)C2` (stereo not drawn) it was -1.124%; in that of `Cc1cccc(CN2C[C@H]3CC[C@@H]2CN(Cc2[nH]cnc2C)C3)n1`, -2.11%; in that of `CN(C)c1ncc2c(c1C(=O)O)CCN(Cc1ccco1)C2.O=C(O)C(F)(F)F.O=C(O)C(F)(F)F`, 87.52%.
Consider `Cc1ccccc1C1(CN)CCCCC1`, for which the “Percent Effect” value is listed as 0.8163%.
In the case of `COc1cccc(C2=CCN(CCN3CCCC3=O)CC2)c1` it was -10.09%.
Next, `Cc1noc(C)c1CN1CCOCC12CCN(c1nccs1)CC2.O=C(O)C(F)(F)F`: 98.18%.
Next, `Nc1cc(-c2cccc3c2CCNC3)ncn1`: 9.212%; `O=C1NC[C@H]2CN(Cc3ccnc4ccccc34)CCN12`: 12.9%; `O=C1N(Cc2cccnc2)C[C@H]2CN(C3CCOCC3)CCN12`: -6.635%.
With `Cc1ccc(NC(=O)CNC(C)Cc2ccsc2)cc1F` (stereo not drawn), the “Percent Effect” value is recorded as 8.644%.
On to `Cc1ccc(C(=O)N2C[C@H]3CNC[C@H]3C2)cn1`, for which the “Percent Effect” value came out at 11.13%.
In the case of `Cc1noc(C)c1CN1CCOC2(CCCN(c3nccs3)C2)C1` (stereo not drawn) it was -30.09%; in that of `Cc1nc(O)cc(CNC(=O)CC[C@@H]2CCCN3CCCC[C@H]23)n1`, -12.46%; in that of `Cc1nc(CC(=O)N2CCN(CCOc3ccccc3)CC2)cs1`, -7.543%.
Next, `CCCN1CCN(C(=O)Cc2cccnc2)[C@H]2CS(=O)(=O)C[C@H]21`: 0.3719%; `CCN(CCN1CCCCCC1)C(=O)COc1cccnc1`: -15.49%.
Next, `CCN1CC(=O)NCC12CCN(C(=O)c1ccno1)C2.O=C(O)C(F)(F)F` (stereo not drawn): -6.47%.
As for `COc1ccc2c(ccn2CCN)c1`, the “Percent Effect” value is -4.94%.
Next, `COc1cccc(OCC(=O)N2CCCSCC2CN2CCOCC2)c1` (stereo not drawn): 8.311%; `CC[C@H]1CN2CC[C@H]1C[C@@H]2CNC(=O)Nc1ccccc1`: -4.877%; `O=C(N[C@@H]1CN(Cc2ccccn2)[C@@H]2COC[C@@H]21)C1CCC1.O=C(O)C(F)(F)F`: -10.37%.
In the case of `Cn1cnc(S(=O)(=O)N2CC3(CCN(Cc4ccncc4)C3)C2)c1.O=C(O)C(F)(F)F.O=C(O)C(F)(F)F.O=C(O)C(F)(F)F` it was 100.9%; in that of `Cc1noc(C)c1CN1CCO[C@H]2CNC[C@H]21.Cl.Cl`, -6.613%.
In the case of `CN(C)[C@@H]1CN(C(=O)Cc2cccc(F)c2)[C@@H]2CCCO[C@H]12.O=C(O)C(F)(F)F` it was 118.8%; in that of `Cc1nc(CN2CCC23CCN(C(=O)c2ccncc2)CC3)cs1`, -6.735%.
